From PubChem BioAssay (EPA / NIEHS)
Calls of active or inactive are those of the source. Rule for the calls: active = hit-call score of the fitted dose curve at least 0.9, where 1 is the maximum; inactive = score below 0.9.

How the values were obtained:
Conditions in all cases: mRNA level, 48 h; actives raise or lower the signal
[1] = read-out: DNA damage-inducible transcript 3 (DDIT3), DDIT3 (gene 1649); assay: LTEA_HepaRG_DDIT3: Life Technologies and Expression Analysis (LTEA) Assay for DNA damage-inducible transcript 3 (DDIT3) using HepaRG (AID 2283488)
How it was run: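 Differentiated human HepaRG cells in serum-free induction medium were exposed in duplicate for 48 h to 8 concentrations (top 100 uM, half-log steps, 0.5% DMSO). DDIT3 mRNA measured by TaqMan qRT-PCR, normalized to ACTB/GAPDH/POLR2A; bidirectional fit versus DMSO.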

[2] = read-out: Pro-epidermal growth factor (Homo sapiens) (UniProt P01133); assay: LTEA_HepaRG_EGF: Life Technologies and Expression Analysis (LTEA) Assay for Epidermal growth factor (EGF) using HepaRG (AID 2283489)
How it was run: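 Concentration-response mRNA assay: HepaRG cells dosed 48 h (max 100 uM, 0.5% DMSO), EGF measured by qRT-PCR and normalized to ACTB/GAPDH/POLR2A.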

[3] = read-out: Early growth response protein 1 (EGR1) transcription factor, EGR1 (gene 1958); assay: LTEA_HepaRG_EGR1: Life Technologies and Expression Analysis (LTEA) Assay for Early growth response protein 1 (EGR1) transcription factor using HepaRG (AID 2283490)
How it was run: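 Differentiated human HepaRG cells in serum-free induction medium were exposed in duplicate for 48 h to eight concentrations (top 100 uM, half-log steps) in 0.5% DMSO. EGR1 mRNA was quantified by qRT-PCR, normalized to ACTB, GAPDH and POLR2A, and fitted bidirectionally versus DMSO.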

[4] = read-out: Ezrin (EZR), EZR (gene 7430); assay: LTEA_HepaRG_EZR: Life Technologies and Expression Analysis (LTEA) Assay for Ezrin (EZR) using HepaRG (AID 2283491)
How it was run: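 Gain or loss of EZR mRNA is scored relative to 0.5% DMSO in human HepaRG cultures treated 48 h with test chemicals in duplicate, eight half-log concentrations from 100 uM.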

[5] = read-out: Cytochrome P450 3A7 (Homo sapiens) (UniProt P24462); assay: LTEA_HepaRG_CYP3A7: Life Technologies and Expression Analysis (LTEA) Assay for CYP3A7 using HepaRG (AID 2283492)
How it was run: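 qRT-PCR of CYP3A7 in HepaRG lysates after 48 h treatment; concentration-response (8 points, max 100 uM) analysed bidirectionally relative to 0.5% DMSO controls.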

[6] = read-out: CYP3A5 (gene 1577); assay: LTEA_HepaRG_CYP3A5: Life Technologies and Expression Analysis (LTEA) Assay for CYP3A5 using HepaRG (AID 2283493)
How it was run: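 Differentiated HepaRG cells in serum-free induction medium were dosed 48 h with test chemicals (8-point half-log series, top 100 uM, 0.5% DMSO, duplicate). CYP3A5 mRNA measured by qRT-PCR, normalized to ACTB, GAPDH, POLR2A; bidirectional fit versus DMSO.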

[7] = read-out: Fatty Acid-Binding Protein 1 (FABP1), FABP1 (gene 2168); assay: LTEA_HepaRG_FABP1: Life Technologies and Expression Analysis (LTEA) Assay for Fatty Acid-Binding Protein 1 (FABP1) using HepaRG (AID 2283494)
How it was run: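 Differentiated human HepaRG cells were exposed in duplicate for 48 h in serum-free induction medium to 8-point half-log concentration series topping at 100 uM in 0.5% DMSO. FABP1 mRNA measured by TaqMan qRT-PCR, normalized to ACTB/GAPDH/POLR2A; bidirectional fit versus DMSO.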

[8] = read-out: Cytochrome P450 4A22 (Homo sapiens) (UniProt Q5TCH4); assay: LTEA_HepaRG_CYP4A22: Life Technologies and Expression Analysis (LTEA) Assay for Cytochrome P450 4A22 (CYP4A22) using HepaRG (AID 2283495)
How it was run: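 Concentration-response (8 points, max 100 uM, 0.5% DMSO) in human HepaRG liver cells after 48 h exposure. CYP4A22 mRNA by TaqMan qRT-PCR with housekeeping-gene normalization.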

[9] = read-out: Cytochrome P450 7A1 (Homo sapiens) (UniProt P22680); assay: LTEA_HepaRG_CYP7A1: Life Technologies and Expression Analysis (LTEA) Assay for Cytochrome P450 7A1 (CYP7A1) using HepaRG (AID 2283496)
How it was run: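 Gene expression endpoint in human HepaRG liver cells treated for 48 h with test chemicals (up to 100 uM, 0.5% DMSO). Values come from bidirectional concentration-response fitting versus DMSO.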

[10] = read-out: Glutathione S-Transferase (GSTA2), GSTA2 (gene 2939); assay: LTEA_HepaRG_GSTA2: Life Technologies and Expression Analysis (LTEA) Assay for Glutathione S-Transferase (GSTA2) using HepaRG (AID 2283497)
How it was run: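 Human HepaRG cells, plated 48 h, then exposed in serum-free induction medium for 48 h to eight half-log concentrations up to 100 uM in 0.5% DMSO, duplicate. GSTA2 mRNA by qRT-PCR, normalized to ACTB/GAPDH/POLR2A; bidirectional fit versus DMSO.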

[11] = read-out: Glutamate-cysteine ligase catalytic (GCLC), GCLC (gene 2729); assay: LTEA_HepaRG_GCLC: Life Technologies and Expression Analysis (LTEA) Assay for Glutamate-cysteine ligase catalytic (GCLC) using HepaRG (AID 2283498)
How it was run: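 Differentiated human HepaRG cells, plated 48 h then switched to serum-free induction medium, were exposed in duplicate for 48 h to 8 half-log concentrations topping at 100 uM in 0.5% DMSO. GCLC mRNA was quantified by qRT-PCR against ACTB, GAPDH and POLR2A.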

[12] = read-out: growth arrest and DNA damage 45 (GADD45G), GADD45G (gene 10912); assay: LTEA_HepaRG_GADD45G: Life Technologies and Expression Analysis (LTEA) Assay for growth arrest and DNA damage 45 (GADD45G) using HepaRG (AID 2283499)
How it was run: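 Concentration-response in HepaRG: 48 h dosing, 0.5% DMSO, highest level 100 uM. GADD45G expression by qRT-PCR, normalised to endogenous controls; bidirectional fit to DMSO.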

[13] = read-out: Glutamate-cysteine ligase regulatory (GCLM), GCLM (gene 2730); assay: LTEA_HepaRG_GCLM: Life Technologies and Expression Analysis (LTEA) Assay for Glutamate-cysteine ligase regulatory (GCLM) using HepaRG (AID 2283500)
How it was run: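 Differentiated human HepaRG cells exposed 48 h in serum-free induction medium to 8-point half-log concentrations (top 100 uM, 0.5% DMSO), in duplicate. GCLM mRNA quantified by qRT-PCR, normalized to ACTB, GAPDH, POLR2A; bidirectional fitting versus DMSO.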

[14] = read-out: Glutathione S-transferase M3 (GSTM3), GSTM3 (gene 2947); assay: LTEA_HepaRG_GSTM3: Life Technologies and Expression Analysis (LTEA) Assay for Glutathione S-transferase M3 (GSTM3) using HepaRG (AID 2283501)
How it was run: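 Expression of GSTM3 is determined by qRT-PCR in human liver HepaRG cells treated 48 h with an 8-point half-log range from 100 uM in 0.5% DMSO.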

[15] = read-out: Heat shock 70 kDa protein 1 (HSPA1A), gene 3303; assay: LTEA_HepaRG_HSPA1A: Life Technologies and Expression Analysis (LTEA) Assay for Heat shock 70 kDa protein 1 (HSPA1A) using HepaRG (AID 2283502)
How it was run: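 Differentiated human HepaRG cells in serum-free induction medium were exposed in duplicate for 48 h to eight concentrations (top 100 uM, half-log steps, 0.5% DMSO). HSPA1A mRNA was quantified by qRT-PCR, normalized to ACTB, GAPDH and POLR2A, and fitted bidirectionally against DMSO.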

[16] = read-out: Hypoxia-inducible factor 1-alpha (Homo sapiens) (UniProt Q16665); assay: LTEA_HepaRG_HIF1A: Life Technologies and Expression Analysis (LTEA) Assay for Hypoxia-inducible factor 1 (HIF1A) Trancription factor using HepaRG (AID 2283503)
How it was run: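 HepaRG, 48 h exposure, 8-pt half-log series from 100 uM, 0.5% DMSO vehicle, duplicates. Readout: HIF1A transcript by qRT-PCR (Fluidigm array), housekeeping-normalised. Bidirectional curve fit vs DMSO baseline.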

[17] = read-out: 3-Hydroxy-3-Methylglutaryl-CoA Synthase 2 (HMGCS2), HMGCS2 (gene 3158); assay: LTEA_HepaRG_HMGCS2: Life Technologies and Expression Analysis (LTEA) Assay for 3-Hydroxy-3-Methylglutaryl-CoA Synthase 2 (HMGCS2) using HepaRG (AID 2283504)
How it was run: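 This steatosis marker was read as HMGCS2 mRNA change in HepaRG cells treated 48 h with up to 100 uM chemical. Normalisation used housekeeping genes; activity in either direction was fitted relative to 0.5% DMSO vehicle.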

[18] = read-out: HGF (gene 3082); assay: LTEA_HepaRG_HGF: Life Technologies and Expression Analysis (LTEA) Assay for Hepatocyte Growth Facto (HGF) using HepaRG (AID 2283505)
How it was run: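 Using HepaRG monolayers kept in 0.5% DMSO, chemicals were tested in duplicate over eight half-log concentrations from 100 uM for 48 h. Endpoint: HGF mRNA change relative to DMSO, normalized to ACTB/GAPDH/POLR2A.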

[19] = read-out: Insulin Like Growth Factor 1 (IGF1), IGF1 (gene 3479); assay: LTEA_HepaRG_IGF1: Life Technologies and Expression Analysis (LTEA) Assay for Insulin Like Growth Factor 1 (IGF1) using HepaRG (AID 2283506)
How it was run: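 Differentiated human HepaRG cells were dosed for 48 h in serum-free induction medium with 0.5% DMSO, eight half-log concentrations up to 100 uM, in duplicate. IGF1 mRNA was quantified by qRT-PCR normalized to ACTB, GAPDH, POLR2A; bidirectional fitting versus DMSO.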

[20] = read-out: Intercellular Adhesion Molecule 1 (ICAM1), ICAM1 (gene 3383); assay: LTEA_HepaRG_ICAM1: Life Technologies and Expression Analysis (LTEA) Assay for Intercellular Adhesion Molecule 1 (ICAM1) using HepaRG (AID 2283507)
How it was run: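 Using the human liver line HepaRG, compounds are tested in duplicate over 48 h at concentrations up to 100 uM. Expression is determined by TaqMan qRT-PCR, normalized to endogenous controls, and analysed relative to 0.5% DMSO vehicle.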

Measured: AC50

Sequence of Cytochrome P450 3A7 (Homo sapiens) (P24462 whole entry, looked up): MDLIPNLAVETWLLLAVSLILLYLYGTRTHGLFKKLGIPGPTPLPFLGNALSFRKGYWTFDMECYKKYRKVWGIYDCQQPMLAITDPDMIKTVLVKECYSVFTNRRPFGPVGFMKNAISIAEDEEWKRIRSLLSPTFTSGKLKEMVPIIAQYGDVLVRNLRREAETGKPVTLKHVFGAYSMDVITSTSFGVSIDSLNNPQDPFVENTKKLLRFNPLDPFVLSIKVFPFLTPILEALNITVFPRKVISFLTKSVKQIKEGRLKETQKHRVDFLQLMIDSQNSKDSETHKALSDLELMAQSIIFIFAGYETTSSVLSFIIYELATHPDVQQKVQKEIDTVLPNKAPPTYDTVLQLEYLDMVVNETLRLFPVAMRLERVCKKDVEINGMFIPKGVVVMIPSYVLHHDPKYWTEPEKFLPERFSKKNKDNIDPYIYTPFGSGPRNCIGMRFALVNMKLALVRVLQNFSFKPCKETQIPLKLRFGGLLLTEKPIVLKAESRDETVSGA
Sequence of Hypoxia-inducible factor 1-alpha (Homo sapiens) (Q16665 whole entry, looked up): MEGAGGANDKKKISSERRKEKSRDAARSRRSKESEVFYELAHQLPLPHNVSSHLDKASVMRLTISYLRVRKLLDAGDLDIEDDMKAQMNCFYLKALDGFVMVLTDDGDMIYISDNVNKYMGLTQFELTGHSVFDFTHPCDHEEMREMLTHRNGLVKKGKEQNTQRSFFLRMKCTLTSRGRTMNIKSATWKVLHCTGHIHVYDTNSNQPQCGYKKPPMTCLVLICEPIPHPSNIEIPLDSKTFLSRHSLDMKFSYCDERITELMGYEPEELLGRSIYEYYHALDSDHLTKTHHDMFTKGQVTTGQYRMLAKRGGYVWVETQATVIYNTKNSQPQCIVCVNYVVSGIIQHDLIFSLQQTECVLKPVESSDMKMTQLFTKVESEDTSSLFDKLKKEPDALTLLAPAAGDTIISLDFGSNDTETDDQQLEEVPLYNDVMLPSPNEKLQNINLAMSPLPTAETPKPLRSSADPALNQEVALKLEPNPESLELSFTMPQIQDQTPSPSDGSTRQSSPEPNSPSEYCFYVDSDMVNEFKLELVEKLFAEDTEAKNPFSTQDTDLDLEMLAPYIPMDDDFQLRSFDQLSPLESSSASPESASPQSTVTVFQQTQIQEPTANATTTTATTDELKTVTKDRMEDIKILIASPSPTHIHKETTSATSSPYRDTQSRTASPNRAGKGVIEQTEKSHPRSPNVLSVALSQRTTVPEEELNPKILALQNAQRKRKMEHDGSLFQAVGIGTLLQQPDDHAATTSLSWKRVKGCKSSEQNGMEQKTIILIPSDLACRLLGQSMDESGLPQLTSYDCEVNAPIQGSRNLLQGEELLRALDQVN

CCCOc1sc(C(=O)N2CCC(c3cc(CN)ccc3F)CC2)c(C)c1Br
inactive: all assays above

CCCCCCCC(=O)O
active: [20] 0.405 µM
inactive: all other assays above

OC1CCCCC1
inactive: all assays above

CC(C)(C)c1ccc(O)c(C(C)(C)C)c1
inactive: all assays above

COC(=O)CCCCC(=O)OC
inactive: all assays above

Cc1oc(-c2ccccc2)nc1CCOc1ccc(C[C@H](Nc2ccccc2C(=O)c2ccccc2)C(=O)O)cc1
active: [1] 14.1 µM | [2] 24.9 µM | [3] 87.9 µM | [4] 70 µM | [5] 25.7 µM | [6] 30.5 µM | [7] 23.1 µM | [8] 0.189 µM | [9] 23.4 µM | [10] 23.4 µM | [11] 64 µM | [12] 0.0219 µM | [14] 27.9 µM | [15] 16.2 µM | [16] 30.8 µM | [17] 22.8 µM | [18] 15.8 µM | [19] 12.4 µM | [20] 26.8 µM
inactive: [13]

CCCCOCCO
inactive: all assays above

c1ccc2cc3c(ccc4ccccc43)cc2c1
inactive: [2] | [4] | [11] | [14] | [15] | [16] | [18] | [20]
active: [1] 17.7 µM | [3] 27.9 µM | [5] 15.7 µM | [6] 7.18 µM | [7] 21.7 µM | [8] 26 µM | [9] 20.6 µM | [10] 8.52 µM | [12] 15.5 µM | [13] 38.8 µM | [17] 19.7 µM | [19] 20.1 µM

c1ccc2c(c1)Cc1ccccc1-2
inactive: all assays above
